The results in this text go back to PubChem BioAssay (EPA / NIEHS).

“And” between values parts separate entries of the source, which are not always exact repeats. Equal entries are not always repeated. Records with an inconclusive call do not appear. The source made the active and inactive calls. How the source made its calls: active means hit-call score of the fitted dose curve at least 0.9, where 1 is the maximum; inconclusive means response in the unintended direction; inactive means score below 0.9.

Chain of human Vascular Endothelial Growth Factor Receptor 2 (VEGFR2), KDR (gene 3791) (P35968 whole entry, looked up): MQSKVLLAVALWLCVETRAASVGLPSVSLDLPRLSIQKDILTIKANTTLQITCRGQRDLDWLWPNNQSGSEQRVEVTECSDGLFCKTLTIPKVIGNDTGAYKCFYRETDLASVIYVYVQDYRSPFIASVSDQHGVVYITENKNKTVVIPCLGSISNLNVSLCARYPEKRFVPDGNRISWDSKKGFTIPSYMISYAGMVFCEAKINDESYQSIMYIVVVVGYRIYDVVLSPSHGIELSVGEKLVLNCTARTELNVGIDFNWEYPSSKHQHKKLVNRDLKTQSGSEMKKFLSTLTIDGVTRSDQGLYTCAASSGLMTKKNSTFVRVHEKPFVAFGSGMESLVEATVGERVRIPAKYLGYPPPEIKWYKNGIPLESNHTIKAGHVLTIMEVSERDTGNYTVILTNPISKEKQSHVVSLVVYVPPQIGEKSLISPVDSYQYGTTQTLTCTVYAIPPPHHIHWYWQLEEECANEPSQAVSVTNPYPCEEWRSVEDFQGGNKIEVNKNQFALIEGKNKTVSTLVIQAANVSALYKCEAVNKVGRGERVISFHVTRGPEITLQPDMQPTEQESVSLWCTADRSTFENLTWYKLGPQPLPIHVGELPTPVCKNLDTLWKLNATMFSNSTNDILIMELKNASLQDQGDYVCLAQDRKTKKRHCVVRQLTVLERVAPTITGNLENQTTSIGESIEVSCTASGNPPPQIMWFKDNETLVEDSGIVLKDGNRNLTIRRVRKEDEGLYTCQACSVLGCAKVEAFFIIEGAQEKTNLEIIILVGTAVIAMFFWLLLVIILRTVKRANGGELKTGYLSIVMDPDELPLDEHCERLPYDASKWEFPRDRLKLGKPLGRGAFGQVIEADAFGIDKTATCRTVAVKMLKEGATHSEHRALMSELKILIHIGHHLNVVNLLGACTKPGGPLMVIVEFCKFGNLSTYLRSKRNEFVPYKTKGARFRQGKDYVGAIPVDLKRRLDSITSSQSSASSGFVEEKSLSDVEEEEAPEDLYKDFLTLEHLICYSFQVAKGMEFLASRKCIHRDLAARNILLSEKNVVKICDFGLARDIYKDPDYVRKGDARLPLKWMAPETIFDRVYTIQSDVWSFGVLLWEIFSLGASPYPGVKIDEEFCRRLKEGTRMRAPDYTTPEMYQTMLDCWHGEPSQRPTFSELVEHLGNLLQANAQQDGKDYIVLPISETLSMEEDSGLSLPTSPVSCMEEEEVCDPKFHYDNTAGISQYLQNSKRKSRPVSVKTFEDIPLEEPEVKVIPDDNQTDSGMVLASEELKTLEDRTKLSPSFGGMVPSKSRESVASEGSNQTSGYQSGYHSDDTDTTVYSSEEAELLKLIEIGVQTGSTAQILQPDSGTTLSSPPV
Chain of sheep Cyclooxygenase-2 (Cox2), PTGS2 (gene 443460) (P79208 whole entry, looked up): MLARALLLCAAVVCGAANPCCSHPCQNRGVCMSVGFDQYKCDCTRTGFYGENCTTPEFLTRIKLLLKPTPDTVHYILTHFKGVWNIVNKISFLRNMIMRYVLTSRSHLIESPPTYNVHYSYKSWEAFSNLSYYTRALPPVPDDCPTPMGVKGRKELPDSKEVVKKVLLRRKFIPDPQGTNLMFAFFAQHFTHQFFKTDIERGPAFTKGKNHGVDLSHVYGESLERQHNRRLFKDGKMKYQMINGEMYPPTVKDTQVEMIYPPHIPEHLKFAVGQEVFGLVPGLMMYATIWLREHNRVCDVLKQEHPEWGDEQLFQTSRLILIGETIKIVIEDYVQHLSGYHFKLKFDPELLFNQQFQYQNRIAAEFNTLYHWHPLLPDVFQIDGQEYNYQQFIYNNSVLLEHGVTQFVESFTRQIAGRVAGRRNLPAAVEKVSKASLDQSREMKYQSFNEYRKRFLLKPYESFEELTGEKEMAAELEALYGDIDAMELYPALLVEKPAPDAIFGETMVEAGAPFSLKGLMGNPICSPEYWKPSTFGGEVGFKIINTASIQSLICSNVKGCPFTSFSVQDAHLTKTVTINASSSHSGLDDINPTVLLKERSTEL

For one experiment, the target named is human Vascular Endothelial Growth Factor Receptor 2 (VEGFR2), KDR (gene 3791) (UniProt P35968). The experiment can be described thus: NVS_ENZ_hVEGFR2: NovaScreen (NVS) Enzymatic Assay for human Vascular Endothelial Growth Factor Receptor 2 (VEGFR2) (AID 2283230). The essentials:
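Cell-free recombinant VEGFR2 kinase, fluorescent substrate with electrophoretic mobility-shift separation; read 1 h after dosing. Screened at 25 uM in duplicate, hits to concentration-response up to 50 uM; loss-of-signal versus DMSO.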
`S=C([S-])NCCNC(=S)[S-].[Mn+2]`: the concentration at half-maximal activity (AC50) was 13.8 µM (active).
Regarding `O=C(c1ccc(O)cc1O)c1ccc(O)cc1O`, the AC50 was 14.6 µM (active).
For the compound `N[C@@H](Cc1cc(I)c(Oc2ccc(O)c(I)c2)c(I)c1)C(=O)O`, the AC50 is 6.72 µM (active).
Take `O=C(O)C1(C(=O)Nc2ccc(Cl)cc2Cl)CC1`: the compound was called inactive.
Consider `S=C(S)NCCNC(=S)S.[Mn+2].[S-]C([S-])=NCCN=C([S-])[S-].[Zn+2]`, for which the AC50 was 4.23 µM (active) and 3.35 µM (active).
Take `N#CSCSc1nc2ccccc2s1`: the call was inactive.
The same measure, in the same setting: the entry for `CC(C)(c1ccc(O)cc1)c1ccc(O)cc1` is “inactive”.

For the next experiment, the target named is sheep Cyclooxygenase-2 (Cox2), PTGS2 (gene 443460) (UniProt P79208). Description: NVS_ENZ_oCOX2: NovaScreen (NVS) Enzymatic Assay for sheep Cyclooxygenase-2 (Cox2) (AID 2283231). The method, boiled down:
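Enzyme from ovine placenta, cell-free; colorimetric absorbance read 0.66 hour after dosing, loss of signal vs DMSO. Screened in duplicate at 25 uM, then concentration-response up to 50 uM.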
As for `S=C(S)NCCNC(=S)S.[Mn+2].[S-]C([S-])=NCCN=C([S-])[S-].[Zn+2]`, the half-maximal activity concentration (AC50) is 12.5 µM (active).
Take `C[C@]12C[C@H](O)[C@H]3[C@@H](CCC4=CC(=O)CC[C@@]43C)[C@@H]1CC[C@@H]2C(=O)CO`: the result was inactive.
Still for that read-out and setting: the entry for `CC(C)(c1ccc(O)cc1)c1ccc(O)cc1` is “inactive”.

For a further experiment, the target named is rat Constitutive Nitric Oxide Synthase (CNOS), Nos1 (gene 24598) (UniProt P29476). The experiment can be described thus: NVS_ENZ_rCNOS: NovaScreen (NVS) Enzymatic Assay for rat Constitutive Nitric Oxide Synthase (CNOS) (AID 2283236). The method, boiled down: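 Single 25 uM duplicate screen, then concentration series to 50 uM for chemicals meeting threshold. Rat brain membrane-derived CNOS activity detected radiometrically by filtration and scintillation counting, 1 h after compound addition; DMSO as baseline.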
Chain of rat Constitutive Nitric Oxide Synthase (CNOS), Nos1 (gene 24598) (P29476 whole entry, looked up): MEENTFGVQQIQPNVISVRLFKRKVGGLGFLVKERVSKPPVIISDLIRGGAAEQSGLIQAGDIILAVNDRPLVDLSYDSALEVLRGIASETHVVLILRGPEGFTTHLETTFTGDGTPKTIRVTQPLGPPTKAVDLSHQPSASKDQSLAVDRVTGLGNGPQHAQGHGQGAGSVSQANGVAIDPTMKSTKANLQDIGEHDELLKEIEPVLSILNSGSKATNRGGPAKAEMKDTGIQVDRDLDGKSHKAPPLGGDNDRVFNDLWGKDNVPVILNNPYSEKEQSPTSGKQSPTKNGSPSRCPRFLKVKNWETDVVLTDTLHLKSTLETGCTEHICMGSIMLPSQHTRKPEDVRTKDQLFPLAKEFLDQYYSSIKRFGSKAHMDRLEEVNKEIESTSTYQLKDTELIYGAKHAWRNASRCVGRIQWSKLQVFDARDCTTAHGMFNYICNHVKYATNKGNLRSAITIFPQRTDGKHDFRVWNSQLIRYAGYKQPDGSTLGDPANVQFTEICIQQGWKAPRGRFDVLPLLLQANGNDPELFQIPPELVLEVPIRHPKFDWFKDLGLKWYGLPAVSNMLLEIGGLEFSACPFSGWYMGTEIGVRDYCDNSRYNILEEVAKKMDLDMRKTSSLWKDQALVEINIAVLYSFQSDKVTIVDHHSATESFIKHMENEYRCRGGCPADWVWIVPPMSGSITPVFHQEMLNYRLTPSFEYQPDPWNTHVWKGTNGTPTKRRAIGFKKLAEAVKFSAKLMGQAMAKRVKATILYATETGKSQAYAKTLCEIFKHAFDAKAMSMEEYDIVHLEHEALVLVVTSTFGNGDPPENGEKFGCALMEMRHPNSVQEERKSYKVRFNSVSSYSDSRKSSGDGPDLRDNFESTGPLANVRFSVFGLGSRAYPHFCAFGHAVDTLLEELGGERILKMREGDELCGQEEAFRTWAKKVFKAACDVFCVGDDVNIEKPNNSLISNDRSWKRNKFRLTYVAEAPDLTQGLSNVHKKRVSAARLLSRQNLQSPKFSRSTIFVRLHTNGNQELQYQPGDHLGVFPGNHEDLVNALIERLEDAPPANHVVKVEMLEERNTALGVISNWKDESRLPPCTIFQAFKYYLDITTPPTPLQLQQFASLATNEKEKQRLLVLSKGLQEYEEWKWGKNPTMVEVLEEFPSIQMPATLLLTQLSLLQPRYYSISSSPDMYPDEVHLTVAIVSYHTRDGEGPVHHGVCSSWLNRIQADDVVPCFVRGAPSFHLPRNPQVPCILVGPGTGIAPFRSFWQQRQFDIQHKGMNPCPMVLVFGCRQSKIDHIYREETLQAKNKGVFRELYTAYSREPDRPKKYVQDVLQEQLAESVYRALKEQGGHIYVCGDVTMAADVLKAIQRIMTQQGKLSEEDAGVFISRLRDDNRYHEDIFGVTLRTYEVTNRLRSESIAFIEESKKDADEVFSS
Take `CCOC(=O)C(C)Oc1ccc(Oc2nc3ccc(Cl)cc3o2)cc1` (stereo unspecified): the outcome was inactive.
For the compound `COC(=O)c1ccc(CNS(C)(=O)=O)cc1S(=O)(=O)NC(=O)Nc1nc(OC)cc(OC)n1`, the concentration at half-maximal activity (AC50) was 7.99 µM (active).
Turning to `CCOC(=O)[C@H](C)Oc1ccc(Oc2nc3ccc(Cl)cc3o2)cc1`, the concentration at half-maximal activity (AC50) is 9.56 µM (active).
Consider `N#CSCSc1nc2ccccc2s1`, for which the concentration at half-maximal activity (AC50) was 6.64 µM (active).
As to `CCCCC(CC)COC(=O)c1ccccc1C(=O)O` (stereo unspecified), the outcome was inactive.

The target in the next experiment is sheep Cyclooxygenase-1 (Cox1), PTGS1 (gene 443551) (UniProt P05979). Description: NVS_ENZ_oCOX1: NovaScreen (NVS) Enzymatic Assay for sheep Cyclooxygenase-1 (Cox1) (AID 2283239).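 Further: actives reduce cyclooxygenase activity so potencies are for inhibitors.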 The method, boiled down: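 COX1 from ovine seminal vesicles, activity read colorimetrically about 0.66 h after dosing. Primary screen in duplicate at 25 uM; actives retested in concentration series; loss of signal fitted versus DMSO.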
Chain of sheep Cyclooxygenase-1 (Cox1), PTGS1 (gene 443551) (P05979 whole entry, looked up): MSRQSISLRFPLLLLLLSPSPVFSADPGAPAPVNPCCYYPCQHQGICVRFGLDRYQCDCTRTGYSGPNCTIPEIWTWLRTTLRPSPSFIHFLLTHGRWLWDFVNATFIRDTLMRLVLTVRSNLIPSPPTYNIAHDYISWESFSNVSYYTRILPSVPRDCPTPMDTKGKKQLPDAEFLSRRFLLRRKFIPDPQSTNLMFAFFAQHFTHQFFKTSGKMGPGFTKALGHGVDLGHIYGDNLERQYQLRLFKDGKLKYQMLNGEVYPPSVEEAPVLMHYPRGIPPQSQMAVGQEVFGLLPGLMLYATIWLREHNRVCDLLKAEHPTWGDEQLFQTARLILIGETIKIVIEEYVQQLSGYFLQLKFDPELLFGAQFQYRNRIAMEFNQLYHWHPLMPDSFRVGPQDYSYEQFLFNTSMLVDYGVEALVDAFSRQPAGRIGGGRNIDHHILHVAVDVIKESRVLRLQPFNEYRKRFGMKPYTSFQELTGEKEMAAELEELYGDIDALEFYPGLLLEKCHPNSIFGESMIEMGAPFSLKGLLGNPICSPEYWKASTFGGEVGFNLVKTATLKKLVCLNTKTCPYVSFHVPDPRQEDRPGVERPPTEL
Take `CCCN(CCC)c1c([N+](=O)[O-])cc(C(F)(F)F)c(N)c1[N+](=O)[O-]`: the compound was classed as inactive.
On to `S=C(S)NCCNC(=S)S.[Mn+2].[S-]C([S-])=NCCN=C([S-])[S-].[Zn+2]`, for which the outcome was inactive.
As to `CC(=O)[C@H]1CC[C@H]2[C@@H]3CCC4=CC(=O)CC[C@]4(C)[C@H]3CC[C@]12C`, the AC50 was 17.7 µM (active).
For the compound `N#CSCSc1nc2ccccc2s1`, the compound was classed as inactive.
On the same count and under the same terms, as for `C[C@]12C[C@H](O)[C@H]3[C@@H](CCC4=CC(=O)CC[C@@]43C)[C@@H]1CC[C@@H]2C(=O)CO`, the entry is “inactive”; as for `CC(C)(c1ccc(O)cc1)c1ccc(O)cc1`, “inactive”.

In a further experiment the target is Adenosine receptor A1 (Bos taurus) (UniProt P28190). Description: NVS_GPCR_bAdoR_NonSelective: NovaScreen (NVS) G Protein-Coupled Receptor Assay for bovine Adenosine Receptor (AdoR), Non-selective Binding (AID 2283244). As for the experimental part: NVS_GPCR_bAdoR_NonSelective is a biochemical, single-readout assay that uses extracted gene-proteins from Bovine striatal membranes in a tissue-based cell-free assay. Measurements were taken 1 hour after chemical dosing in a 96-well plate.NVS_GPCR_bAdoR_NonSelective is one of one assay component(s) measured or calculated from the NVS_GPCR_bAdoR_NonSelective assay. It is designed to make measurements of radioligand binding, a form of binding reporter, as detected with scintillation counting signals by Filter-based radiodetection technology.Data from the assay component NVS_GPCR_bAdoR_NonSelective was analyzed into 1 assay endpoint. This assay endpoint, NVS_GPCR_bAdoR_NonSelective, was analyzed in the positive analysis fitting direction relative to DMSO as the negative control and baseline of activity. Using a type of binding reporter, loss-of-signal activity can be used to understand changes in the binding as they relate to the gene ADORA1. Furthermore, this assay endpoint can be referred to as a primary readout, because the performed assay has only produced 1 assay endpoint. To generalize the intended target to other relatable targets, this assay endpoint is annotated to the gpcr intended target family, where the subfamily is rhodopsin-like receptor.
Chain of Adenosine receptor A1 (Bos taurus) (P28190 whole entry, looked up): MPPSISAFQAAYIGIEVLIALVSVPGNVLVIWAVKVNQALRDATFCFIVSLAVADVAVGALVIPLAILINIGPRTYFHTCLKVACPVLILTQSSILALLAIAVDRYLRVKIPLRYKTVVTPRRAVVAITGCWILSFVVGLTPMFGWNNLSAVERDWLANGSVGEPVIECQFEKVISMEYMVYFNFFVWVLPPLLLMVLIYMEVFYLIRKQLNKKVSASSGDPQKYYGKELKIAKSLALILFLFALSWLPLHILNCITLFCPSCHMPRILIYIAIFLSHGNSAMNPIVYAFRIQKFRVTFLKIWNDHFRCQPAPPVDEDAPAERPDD
Binding assays used specific radioligands (tritiated, iodinated) with non-radioactive competitive displacement ligands in agonist or antagonist protocols (as indicated) and various reference compounds and inhibitors to titrate specific binding to receptors and transporters. Most enzyme assays (CYPs, kinases, phosphatases, proteases, HDACs) used recombinant protein and specific substrates (fluorescence mostly, some colorimetric and radioactive) and inhibitors, followed by a biochemical separation of substrate and product. All assays for the biochemical HTS were initially run in duplicate at a single concentration (10 uM for CYP450 assays and 25 uM for all others). Assay-chemical combinations meeting a pre-defined threshold (e.g., 30% inhibition and other criteria defined below) were then run in singleton concentration-response format with maximum concentration of 20 uM for CYPs and 50 uM for all others. Each assay was run with positive and negative controls, and concurrent controls on every plate. The follow-up (secondary) screen tested active chemical-pairs in concentration series, as well as a few additional assays not tested in the primary screen, some selected negative inactives, and several cases re-run in the concentration series for confirmatory purposes.
For the compound `CCCN(CCC)c1c([N+](=O)[O-])cc(C(F)(F)F)c(N)c1[N+](=O)[O-]`, the result was inactive.
As for `CCNc1nc(N)nc(Cl)n1`, the compound was called inactive.
As for `O=C(c1ccc(O)cc1O)c1ccc(O)cc1O`, the AC50 is 3.39 µM (active).
Turning to `N[C@@H](Cc1cc(I)c(Oc2ccc(O)c(I)c2)c(I)c1)C(=O)O`, the half-maximal activity concentration (AC50) was 3.2 µM (active).
Consider `COC(=O)c1cccc(C)c1S(=O)(=O)NC(=O)Nc1nc(OCC(F)(F)F)nc(N(C)C)n1`, for which the AC50 was 5.12 µM (active).
